Only some compounds are listed: those with a hit (about 1.5% of all), similar ones and a draw of the others.
Polio RdRp inh: poliovirus RdRp elongation inhibitors, primary screen, biochemical, fluorescence polarization, total intensity; AID 588519, 2011; Genome polyprotein (Poliovirus type 1 (strain Mahoney)), P03300; poliovirus polymerase elongation; active compounds read low; % elongation, % (compound at 16.7 µg/mL); 150,000 compounds, 0.66% hits; in the data active = % elongation below about 90%
MenB inh: M. tuberculosis MenB inhibitors, primary screen, biochemical, absorbance; 1,4-dihydroxy-2-naphthoyl-CoA synthase (Mycobacterium tuberculosis (strain ATCC 25618 / …; AID 540299, 2011; inhibition, % (test concentration not listed); 100,000 compounds, 0.43% hits; MenB enzyme assay, absorbance read-out; in the data active = inhibition above about 21%, passing the limit was not always enough
AID504770: growth inhibition of E. coli YBA685, primary screen, V. cholerae RctB inhibitors; z-score (test concentration not listed); AID 504770, 2011; 130,000 compounds, 0.27% hits; E. coli YBA685 rctB-dependent plasmid, OD600 growth, 3 h; active compounds read low; in the data active = z-score below about -2, passing the limit was not always enough
MbtI inh: MbtI salicylate synthase inhibitors, primary screen, biochemical, fluorescence intensity. AID 493033, 2011. inhibition, % (test concentration not listed). 100,000 compounds, 0.89% hits. purified MbtI enzyme, fluorescence intensity read-out; in the data active = inhibition mostly above about 56%, no sharp cut-off; inactive = mostly below about 77%
Target sequence (P9WFX0 whole entry, looked up): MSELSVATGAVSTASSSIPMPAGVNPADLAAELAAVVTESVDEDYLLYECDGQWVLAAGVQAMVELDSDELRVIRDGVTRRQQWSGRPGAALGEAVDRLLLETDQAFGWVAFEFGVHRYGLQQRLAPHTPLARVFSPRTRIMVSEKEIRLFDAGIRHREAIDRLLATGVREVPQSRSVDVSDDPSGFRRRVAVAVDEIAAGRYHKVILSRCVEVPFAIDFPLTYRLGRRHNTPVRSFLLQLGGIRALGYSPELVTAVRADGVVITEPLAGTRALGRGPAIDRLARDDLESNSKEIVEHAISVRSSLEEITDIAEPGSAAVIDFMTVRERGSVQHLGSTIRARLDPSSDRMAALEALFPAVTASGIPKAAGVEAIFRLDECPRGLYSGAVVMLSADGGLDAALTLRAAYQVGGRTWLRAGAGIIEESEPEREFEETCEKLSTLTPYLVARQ
Numbers without * were called inactive.

For O=c1c2ccccc2[se]n1-c1ccccc1 the results were Polio RdRp inh 99, MenB inh 5 and MbtI inh 103*.
Screening S=c1[nH]nc(NC2CC2)s1 returned Polio RdRp inh 102, MenB inh -37, AID504770 2.2 and MbtI inh 89*.
`NC(=S)Cc1nc2n(n1)Cc1ccccc1-2` gave Polio RdRp inh 83*, MenB inh -16, AID504770 1.8 and MbtI inh 77*.
Screening CCCCC1(O)CC(C)(C)N([O])C(C)(C)C1 returned Polio RdRp inh 100, MenB inh 44*, AID504770 -0.2 and MbtI inh -9.
For O=C(Sc1nnnn1-c1ccccc1)c1cccc(Cl)c1 the results were AID504770 0.2.
COc1nncc(-c2cnnc(SC)n2)n1 was read as Polio RdRp inh 15*, MenB inh -23 and AID504770 -2*.
Screening CCc1nc2ccccc2c(N)c1C returned Polio RdRp inh 90*, MenB inh 14 and AID504770 -0.85.
For CS(=O)(=O)c1ncc(Cl)c(C(=O)Nc2cccc(Cl)c2)n1 the results were Polio RdRp inh 102, MenB inh 10, AID504770 -0.95 and MbtI inh 81*.
For Nc1nnc(CCCn2c(=O)oc3ccccc32)s1 the results were Polio RdRp inh 86*, MenB inh -9 and AID504770 -0.4.
For Cc1ccc(C(=O)NCC2CCCO2)cc1 (stereo not given) the results were Polio RdRp inh 102, MenB inh 8, AID504770 0.7 and MbtI inh 5.
For O=C(Nc1sc2c(c1C(=O)NCc1ccco1)CCC2)c1cccs1 the results were Polio RdRp inh 101, MenB inh -5, AID504770 0.3 and MbtI inh 2.
Screening O=C(O)c1ccc2c(c1)ncn2C1CCCCC1 returned Polio RdRp inh 104, MenB inh 1, AID504770 0.8 and MbtI inh -6.
CCN(CC)C(=O)CN1CCN(c2cccc(Cl)c2)CC1 was read as Polio RdRp inh 102, MenB inh 33*, AID504770 -0.1 and MbtI inh 0.
Screening COc1ccc(-c2sccc2C(C)C(=O)O)cc1 (stereo not given) returned Polio RdRp inh 105, MenB inh 27*, AID504770 0.75 and MbtI inh 6.
Screening O=C(NCCCSc1ccccc1)Nc1ccccc1 returned Polio RdRp inh 110, MenB inh -9, AID504770 0.05 and MbtI inh -10.
`Cc1nc(C(F)(F)F)ccc1C(=O)NCc1ccccc1` gave AID504770 1.1.
For O=C1C(Sc2ccccc2)=C/C(=N/S(=O)(=O)c2cccs2)c2ccccc21 the results were Polio RdRp inh 92, MenB inh -5, AID504770 0.05 and MbtI inh 92.
`CNS(=O)(=O)c1ccc2ccccc2c1` gave Polio RdRp inh 101, AID504770 0.6 and MbtI inh -2.
`CCCc1ccc(OCC(=O)Nc2sc3c(c2C(=O)OC)CCCCC3)cc1` gave Polio RdRp inh 85*.
For CN(C)CCNCc1ccc(-c2ccccc2)o1 the results were Polio RdRp inh 102, MenB inh 61*, AID504770 -0.5 and MbtI inh 13.
CCOC(=O)c1ccc(NC(=S)NCCN2CCNC2=O)cc1 was read as Polio RdRp inh 104, MenB inh -11, AID504770 1.5 and MbtI inh 7.
For COCCCNC(=O)c1cn(CC(C)C)c(=O)c2c1c1ccccc1n2C the results were Polio RdRp inh 106.
O=C(C1CCCCC1)N1CCCCCCC1 was read as Polio RdRp inh 101, MenB inh -20, AID504770 0 and MbtI inh -7.
For CCC(=O)C1(Sc2nc3ccccc3[nH]2)CC(C)(C)OC1=O (stereo not given) the results were Polio RdRp inh 102, MenB inh -10, AID504770 -0.4 and MbtI inh 102*.
O=c1[nH]c(Nc2ccccc2)cc2ccccc12 was read as Polio RdRp inh 76*, MenB inh -17, AID504770 -0.7 and MbtI inh 65.
O=C(NC1CCS(=O)(=O)C1)Sc1ccccc1 (stereo not given) was read as Polio RdRp inh 104, MenB inh 15, AID504770 1.2 and MbtI inh 52*.
O=C1N=c2ccccc2=C1c1sc(=O)[nH]c1O was read as Polio RdRp inh 96, MenB inh -254, AID504770 -0.45 and MbtI inh 14.
Screening COC(=O)c1c(NC(=O)COc2ccc(C(C)C)cc2)sc2c1CCCC2 returned Polio RdRp inh 104.
Cn1c(SCC(=O)N(c2ccccc2)C2CCCCC2)nc2cc(S(N)(=O)=O)ccc21 was read as Polio RdRp inh 79*, MenB inh 6, AID504770 -0.3 and MbtI inh 17.
Screening Clc1ccc(OCCn2ccnc2)c(Br)c1 returned Polio RdRp inh 101, MenB inh -2, AID504770 -2.7* and MbtI inh -12.
For COc1cccc(-c2nnc(SCC(=O)NC3CCCCC3)o2)c1 the results were Polio RdRp inh 88*.
`O=C(OCC(=O)N1CCc2ccccc2C1)c1ccccc1` gave Polio RdRp inh 84*, MenB inh -23, AID504770 -0.45 and MbtI inh 3.
For CN(C)c1ccc(NC(=O)Cn2c(SCc3ccccc3F)nc3cccnc32)cc1 the results were Polio RdRp inh 19*.
`Cc1ccc(NNC(=S)NC(=O)C2CC2)c(C)c1` gave Polio RdRp inh 100, MenB inh -55, AID504770 0.65 and MbtI inh 95*.
`CC(C)(C)Sc1ccc(C(=O)O)s1` gave AID504770 -0.3 and MbtI inh 57*.
`CCOC(=O)c1ccc(NC(=O)NC(C)c2ccc3c(c2)OCO3)cc1` (stereo not given) gave Polio RdRp inh 104, MenB inh -8, AID504770 -0.45 and MbtI inh 15.
Screening C/C(=N/OC(=O)CSc1nc(-c2ccco2)cc(C(F)(F)F)n1)c1ccccc1 returned Polio RdRp inh 102, MenB inh -22, AID504770 1.3 and MbtI inh 5.
Screening O=C(O)C1C2C=CC(C2)C1C(=O)NCc1cccs1 (stereo not given) returned Polio RdRp inh 99, MenB inh 23*, AID504770 -0.35 and MbtI inh -17.
Screening Cc1cccc(NC(=O)Nc2cccc(C)c2)c1 returned Polio RdRp inh 100, MenB inh -14, AID504770 2.6 and MbtI inh -6.
CCOCCC(=O)N1CCN(C)CC1 was read as Polio RdRp inh 100, MenB inh -25, AID504770 2.7 and MbtI inh -9.
Screening O=C1OC(c2ccccc2)OC(=O)C1=Cc1cccs1 (stereo not given) returned Polio RdRp inh 101, MenB inh -4, AID504770 -1.4 and MbtI inh 65*.
`N=C1C(c2nc3ccccc3s2)=C(O)CN1N1C(=O)c2ccccc2C1=O` gave Polio RdRp inh 89*, MenB inh 0, AID504770 -0.05 and MbtI inh 54.
`CN1N=C(C(C)(C)C)CSC1=Nc1ccc(F)cc1` gave Polio RdRp inh 100, MenB inh 15, AID504770 1.7 and MbtI inh 22.
